Compound activity (PubChem BioAssay)
D2 PAM-1 – positive allosteric modulators of human D2 dopamine receptor. P14416. DiscoveRx D2 beta-arrestin cells, luminescence, 90 min; 100% = 57 uM dopamine signal. potentiation, % (test concentration not listed). 360,000 tested, 0.23% active. AID 624464; in the data active = potentiation above about 50%; inconclusive = mostly about 30% to 49%
Target sequence (P14416 whole entry, looked up): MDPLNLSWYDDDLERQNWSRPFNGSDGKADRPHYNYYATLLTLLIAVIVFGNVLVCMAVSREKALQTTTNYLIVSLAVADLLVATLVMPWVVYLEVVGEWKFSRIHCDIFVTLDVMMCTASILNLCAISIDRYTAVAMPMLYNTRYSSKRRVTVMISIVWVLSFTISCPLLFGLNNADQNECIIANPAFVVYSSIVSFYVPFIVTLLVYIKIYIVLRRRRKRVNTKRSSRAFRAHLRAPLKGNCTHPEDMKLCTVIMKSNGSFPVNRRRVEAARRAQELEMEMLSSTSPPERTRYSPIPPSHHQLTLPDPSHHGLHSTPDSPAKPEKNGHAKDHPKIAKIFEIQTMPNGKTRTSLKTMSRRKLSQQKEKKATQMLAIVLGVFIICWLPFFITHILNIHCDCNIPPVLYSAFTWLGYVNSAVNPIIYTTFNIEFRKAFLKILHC
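PathHunter beta-arrestin assay in DiscoveRx D2 cells. Compounds were added with an EC20 of dopamine (50 nM final) for 90 min at 37 deg C. Luminescence was read 1 h after detection reagent, with 57 uM dopamine as the EC100 control.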
D2 ag-1 – human D2 receptor agonism in beta-arrestin assay; P14416; DiscoveRx PathHunter D2 beta-arrestin, luminescence, 90 min; 100% = 57 uM dopamine signal; activation, % (test concentration not listed); 360,000 tested, 0.084% active; AID 624465; in the data active = activation above about 40%; inconclusive = between about 15% and that limit
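DiscoveRx PathHunter D2 beta-arrestin cells (2,100/well) attached overnight, then compound-stimulated 90 min at 37 C in HBSS/10 mM HEPES/0.1% Tween-20 buffer; beta-galactosidase complementation read by luminescence after 1 h at ambient temperature. Dopamine 57 uM final (EC100) as control.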
D2 ag-2 – agonists of human D2 dopamine receptor | P14416 | 340,000 tested, 0.53% active | activation, % at 2 µM | HEK293 T-REx D2 cells, calcium flux agonist mode | AID 485358;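 active = activation over 3 SD above normal in the single-dose calcium agonist read, cut at about 30% in these data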
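Agonism scored from kinetic calcium signal (1 read/sec, 180 s) following compound pin transfer, after a 10 s baseline. Cells: HEK293 Trex line expressing inducible D2 receptor coupled to calcium, dye-loaded after overnight culture at 30 C.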
D2 antag – antagonizes the human D2 dopamine receptor; P14416; HEK293 TREx D2 cells, calcium flux, dopamine EC80; inhibition, % at 10 µM; 340,000 tested, 2% active; AID 485344; in the data active = inhibition above about 30%; inactive = below that, where a call was filed
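Dopamine at EC80 is the agonist stimulus; test compounds precede it by 180 s. Calcium flux read kinetically in a force-coupled, inducible HEK293 T-REx D2 cell line.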
D2 PAM-2 – positive allosteric modulators of human D2 dopamine receptor | 340,000 tested, 0.34% active | P14416 | potentiation, % at 10 µM | HEK293 T-REx D2, calcium flux, EC20 dopamine potentiation;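 active = potentiation over 3 SD above the plate norm, cut at about 30% in these data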
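Primary screen. Calcium kinetics in induced HEK293 T-REx D2 cells: compound pre-addition 180 s, EC20 dopamine, 180 s more.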
Large screens that a line does not name were inactive. Shown are actives, neighbours in structure and some others; about 2.4% of the full set was active somewhere.

CCn1cc(CN2CCN(Cc3ccc(OC)c(C)c3C)C(CCO)C2)c(C)n1 (centres undefined)	none
CCC1=Nc2ccc(Br)cc2C(c2ccccc2)N1CC(=O)OC (centres undefined)	none
CC1CCC2(CC1)NC(=O)N(NC(=O)c1cccc(N(C)C)c1)C2=O (centres undefined)	D2 antag 33
CN1CC[n+]2c(CN3C(=O)c4ccccc4C3=O)csc21	D2 antag 45
NC1=NC[C@H](Cc2ccc(O)cc2)N1CCc1cccc(F)c1	D2 antag 39
O=C1c2cccc3c([N+](=O)[O-])ccc(c23)C(=O)N1O	D2 ag-1 42
CSc1ccc(OC2CCN(Cc3ccccc3)CC2)cc1	D2 antag 31
CCOC(=O)CNC(=O)Cn1cnc2sc(C)c(S(=O)(=O)N3CCOCC3)c2c1=O	none
O=C(OCC1CCCO1)c1ccc2c(c1)N(Cc1c(F)cccc1Cl)C(=O)c1ccccc1S2(=O)=O (centres undefined)	none (no result: D2 PAM-1, D2 ag-1, D2 antag)
CCn1c(C)nc2cc(C(=O)N/N=C/c3ccc(O)c(O)c3O)ccc21	D2 ag-2 32
Cc1ccc(NC(=O)CCn2c(=O)c3cccn3c3ccccc32)cc1Cl	none (no result: D2 PAM-1, D2 ag-1, D2 antag)
Cc1ccsc1C(=O)C1CCCN(Cc2cc(F)ccc2-n2cccn2)C1 (centres undefined)	D2 antag 34.0
CC(c1ccco1)N(C(=O)c1ccccc1F)c1ccccn1 (centres undefined)	none
S=c1nc(-c2ccccc2)n(CCCn2ccnc2)c2c1CCCC2	D2 antag 39
CC1CCN(CCOCCSc2ccc(Cl)cc2)CC1	D2 antag 45
COc1cc(C(=O)Nc2nc(C)c(Cc3ccc4c(c3)OCO4)s2)cc(OC)c1OC	D2 antag 40
COc1ccc(CC(=O)OCC(=O)Nc2ccc3[nH]c(=O)[nH]c3c2)cc1	D2 PAM-1 inconclusive
CCOC(=O)CNC(=O)Cn1cnc2c(nnn2-c2ccccc2)c1=O	none
Cc1ccc(NC(=O)c2ccco2)cc1NC(=O)CSc1nnc(-c2cccs2)n1C	none
COc1ccc(OC)c(NC(=O)C2CC(/C=C/c3ccccc3)=NO2)c1 (centres undefined)	D2 ag-2 33
Cc1cc2nnc(SCC(=O)N3CCCCC3)n2c(N)n1	none
CSc1cccc(NC(=O)C2CCCN(S(=O)(=O)c3cnc[nH]3)C2)c1 (centres undefined)	D2 antag 31
Cc1ccccc1C(=O)NC1CC2CCCC(C1)N2Cc1ccc(Cl)cc1 (centres undefined)	D2 antag 76
Brc1ccc(CNc2ccc3ncccc3c2)cc1	D2 ag-1 inconclusive
COc1ccccc1NCCC(=O)OCC(=O)NC1CCCCC1	none
COc1ccc(-n2cc(CNCCc3cscn3)c(-c3ccccc3Cl)n2)cc1	D2 antag 48
COc1ccc(/C=C/C(=O)OCC(=O)c2ccc(S(=O)(=O)N3CCCCC3)cc2)cc1OC	none
O=C(CSc1nnc(C2CC2)n1Cc1ccccc1)N1CCN(S(=O)(=O)c2ccccc2)CC1	none
O=C(C1CC1)N1CCc2cc(S(=O)(=O)N3CCOCC3)ccc21	none
Fc1ccc(NC(=S)NCCc2ccc(Cl)cc2)cc1	D2 antag 31.7
O=C(CN1CCc2ccccc2C1)Nc1ccc(Br)cc1	D2 antag 58
COc1ccc(/C=N/NC(=O)c2ccc(Br)cc2)c(OC)c1	D2 antag 33
c1csc(C2=Nn3c(nnc3-c3ccncc3)SC2)c1	D2 PAM-2 32
CCOc1ccc(/C=N/n2c(-c3ccccc3)n[nH]c2=S)cc1	D2 ag-1 inconclusive, D2 antag 41
COc1ccc(CNS(=O)(=O)c2ccc3oc(C(=O)O)c(C)c3c2)cc1	none
COc1cc(/C=C/c2[nH]c(=O)[nH]c(=O)c2[N+](=O)[O-])cc(OC)c1O	none
Cc1nn(Cc2ccccc2)c(C)c1NC(=O)c1ccc([N+](=O)[O-])cc1[N+](=O)[O-]	D2 PAM-1 88.3, D2 ag-1 inconclusive
CNC(=S)N1N=C(c2ccc(OC)cc2)CC1c1ccc(Cl)cc1Cl (centres undefined)	none
O=C1C(Cl)=C(NCCN2CCOCC2)C(=O)c2ccccc21	D2 antag 36.2
COc1cccc(/C=C/C(=O)Nc2ccc(C(=O)Nc3cccc(S(N)(=O)=O)c3)cc2)c1OC	D2 antag 77
CC(C)(C)OC(=O)N1CCC(c2c(C(=O)NCC3CCN(C4CCCC4)C3)cnn2-c2ccccc2Cl)CC1 (centres undefined)	D2 antag 46
CN(C)CCOCCOc1ccc(Cl)cc1Br	none
CCCCOc1ccccc1C(=O)N(Cc1cccc(F)c1)C1CCS(=O)(=O)C1 (centres undefined)	none (no result: D2 PAM-1, D2 ag-1, D2 antag)
COc1cccc(CN2C(=O)CCC2(C)C(=O)NC2CCCC2)c1 (centres undefined)	none
COc1ccccc1CNC1CCN(Cc2ccccc2)CC1	none (no result: D2 ag-2, D2 antag, D2 PAM-2)
COc1ccccc1CNCC(=O)Nc1ccc(N2CCOCC2)cc1	D2 ag-2 33
Cc1cc(=O)oc2c(C)c(OCC(=O)Nc3cccnc3)ccc12	D2 antag 36
O=C(COC(=O)c1ccccc1SCC(=O)N1CCCC1)Nc1ccccc1C(F)(F)F	D2 antag 31
CC(C(=O)NCC1CCCCC1)N1CCc2ccccc2C1 (centres undefined)	D2 antag 54
CCc1ccc(N=c2c([N+](=O)[O-])nn(-c3ccccc3)n2O)cc1	D2 PAM-1 90
Cc1ccc2[nH]c(=O)c(CN(CCCN3CCOCC3)C(=O)Nc3ccc(Cl)cc3)cc2c1	D2 antag 31.3
O=C(CSc1nnc(C2CC2)n1Cc1ccccc1)c1ccc(S(=O)(=O)N2CCOCC2)cc1	D2 antag 46.5
Cc1ccccc1NC(=S)N1CCCC(c2nc3ccccc3[nH]2)C1 (centres undefined)	D2 antag 32
CN(C(=S)NC(=O)c1ccccc1Br)C1CCCCC1	none
COC(=O)C1Sc2[nH]c(=O)sc2C(c2ccc(Cl)cc2)C1C(=O)OC (centres undefined)	D2 antag 38
COc1ccc(S(=O)(=O)Nc2ccc(N3CCOCC3)cc2)cc1Br	D2 antag 30
CCc1ccc(-c2cc(C)no2)cc1S(=O)(=O)N1CCN(c2ccc(F)cc2)CC1	D2 antag 36
COc1ccc(S(=O)(=O)Nc2ccc3c(c2)N(C(C)=O)CCC3)cc1OC	D2 antag 34
Cc1ccc(C(NC(=O)c2ccccc2S(C)(=O)=O)c2ccccc2)cc1 (centres undefined)	D2 PAM-2 34
Cc1nc2ccccn2c1P(=O)(N1CCCCC1)N1CCCCC1	none
COc1cccc(C2C3=C(CC(C)(C)CC3=O)Nc3n[nH]c(C)c32)c1 (centres undefined)	D2 PAM-2 31
